# Screening results (PubChem)
# LmPK inhibitor: inhibitors of Leishmania mexicana pyruvate kinase. purified LmPK, Kinase-Glo ATP luminescence, 1 h. Potency, µM (doses to about 57.5 µM), inactives show top-dose activity change, negative = inhibition, hits mostly inhibitors. 290,000 tested, 0.37% active. AID 1721; also: potency is read from the fitted curve at half-maximal effect; % is scaled to controls: 0 for no effect and ±100 for the full control effect
#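 Pyruvate kinase activity monitored as ATP production (luciferase luminescence). Conditions: 0.1 nM enzyme, 0.5 mM PEP, 0.1 mM ADP, 1 h, RT; normalized against uninhibited and no-enzyme wells.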
# Giardia FBPA inh: inhibitors of Giardia lamblia fructose-1,6-bisphosphate aldolase; purified Giardia FBPA; Potency, µM (top dose mostly 59.6 µM), without a hit: at the top dose activity, negative = inhibition, usual class: inhibitors; 290,000 tested, 0.71% active; AID 2451; also: potency is read from the fitted curve at half-maximal effect; % is scaled to controls: 0 for no effect and ±100 for the full control effect; nearly all actives have a fitted effect of over 55% in size
# Target sequence (A8B2U2 whole entry, looked up): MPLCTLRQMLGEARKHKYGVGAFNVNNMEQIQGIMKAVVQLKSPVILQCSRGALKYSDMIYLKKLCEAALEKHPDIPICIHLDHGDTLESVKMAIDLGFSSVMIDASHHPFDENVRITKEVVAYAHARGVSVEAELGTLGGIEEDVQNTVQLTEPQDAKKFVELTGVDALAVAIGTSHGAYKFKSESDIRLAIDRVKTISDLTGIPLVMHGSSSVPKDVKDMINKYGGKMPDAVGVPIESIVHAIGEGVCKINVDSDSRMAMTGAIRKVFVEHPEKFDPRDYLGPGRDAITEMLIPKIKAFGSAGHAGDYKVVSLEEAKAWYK
#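 Giardia FBPA (40 nM reagent) was preincubated 10 min at RT with compound (up to 57.5 uM final), then substrate plus GAPDH/TPI/NAD/arsenate coupling system with diaphorase/resazurin was added; resorufin fluorescence (525/598 nm) was read after 20 min.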
# Tb PYK inh: T. brucei pyruvate kinase inhibition; AID 624173; TbPYK enzyme, Kinase-Glo Plus ATP luminescence, 45 min; 410,000 tested, 0.12% active; Potency, µM (top dose mostly 76.8 µM), for the others: at the highest dose activity, negative = inhibition, actives largely listed as inhibitors; Q57TT1; also: potency is read from the fitted curve at half-maximal effect; % is scaled to controls: 0 for no effect and ±100 for the full control effect; nearly all actives have a fitted effect of over 50% in size
#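 Screened from lowest to highest concentration, compounds were pinned into TbPYK/substrate mixtures, and ADP (130 uM final) was added. Plates sat at room temperature for 45 min prior to Kinase-Glo Plus detection by luminescence.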
# Shiga inhibitor: blocks Shiga toxin action in Vero cells; Vero cells, Shiga toxin protein synthesis inhibition reporter; inhibition, % at 38.7 µM; 290,000 tested, 9.2% active; AID 2315; in the data active = inhibition mostly above about 28%, no sharp cut-off; inactive = mostly below about 43%; also: 0% is about no effect
# Sm TGR inh: blocks Schistosoma mansoni thioredoxin glutathione reductase; Q962Y6; 360,000 tested, 3% active; purified TGR, DTNB reduction, TNB absorbance 405 nm; Potency, µM (doses to about 114 µM), without a hit: top-dose activity change, negative = inhibition, most hits filed as inhibitors; AID 485364; also: potency is read from the fitted curve at half-maximal effect; % is scaled to controls: 0 for no effect and ±100 for the full control effect; nearly all actives have a fitted effect of over 60% in size
#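 Kinetic colorimetric format: TGR-catalysed, NADPH-driven DTNB reduction monitored via TNB absorbance. Enzyme dispensed at 20 nM; compound exposure 15 min at room temperature before reaction start.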
# Cycloheximide cs: affects cycloheximide protein synthesis inhibition readout, counter-screen; cell reporter, cycloheximide protein synthesis inhibition counterscreen; max response, %; 300,000 tested, 12% active; in the data active = max response mostly above about 13%, no sharp cut-off; inactive = mostly below about 14%; also: read at 38.3 µM for the half of the compounds with a filed dose; 0% is about no effect
# Starred values were filed as active, the others as inactive; ? = inconclusive; / = no result given; [ ] = remark or other dose. Shown is part of a subset that was picked to be rich in hits. Unless noted, calls follow the shape of the dose curve; as a rule, active = well fitted curve in the direction sought with a large enough effect; inconclusive = small, poorly fitted or top-dose-only effect, or another doubt; inactive = no such curve, though single readings can be large; an effect the other way counts as inactive or inconclusive.
SMILES,LmPK inhibitor,Giardia FBPA inh,Tb PYK inh,Shiga inhibitor,Sm TGR inh,Cycloheximide cs
C/C(CC(=O)Nc1ccc(F)cc1)=N\NC(=O)c1ccccn1,1.9%,-22.5%,-3.7%,24.4,-26.2%,17.8
COc1ccc(-n2cnnc2SCC(=O)c2cc(C)n(Cc3cccs3)c2C)cc1,-0.7%,1.6%,-11.7%,-1.0,-14.0%,-3.7
CC1(C)CC(=O)C2=C(C1)NC(SCC(=O)Nc1ccccc1)=C(C#N)C2c1ccco1 (stereo not drawn),3.4%,-1.6%,6.3%,-13.6,-6.2%,0.5
CC(C)(C)c1ccc(OCc2ccc(C(=O)Nc3cccnc3)o2)cc1,-1.5%,8.3%,2.7%,157.2*,-5.4%,75.4*
O=C(NC(=S)Nc1ccc(F)cc1)C1CCCCC1,-10.6%,/,0.1%,89.3*,?,23.3*
O=S(=O)(Nc1ccc(-c2cn3cccnc3n2)cc1)c1ccccc1,2.6%,4.5%,-15.3%,9.7,/,3.9
Cc1ccc(NC(=O)C(Cc2ccccc2)NS(=O)(=O)c2ccc3c(c2)c(=O)n(C)c(=O)n3C)c(C)c1 (stereo not drawn),/,/,-4.0%,/,3.1%,/
O=S(=O)(c1cccc2ccccc12)N1CCN(c2ccc(Cl)c(Cl)c2)CC1,/,/,-1.3%,/,8.0%,/
O=C1C(=O)N(C2CCNCC2)CCN1Cc1ccccc1,/,/,-3.4%,/,?,/
CCOc1cccc(-c2csc(C3COc4ccccc4O3)n2)c1 (stereo not drawn),-4.1%,6.8%,2.5%,30.5,0.1%,27.7*
Oc1ccc2ccccc2c1CNc1ccccn1,2.5%,-7.4%,-6.4%,4.5,2.24µM*,22.0
Cc1cc(NC(=S)NC(=O)CC(C)C)ccc1Br,5.9%,1.3%,-6.8%,114.6*,-13.9%,32.3*
COC(=O)CSc1nc2sc3c(c2c(=O)n1-c1ccccc1)CCN(C)C3,1.6%,-16.1%,-4.0%,6.8,35.5µM*,-4.7
CCOc1ccc(OCCC(=O)OCC(=O)Nc2ccc(Cl)cn2)cc1,/,/,2.0%,/,-3.9%,/
COc1ccc(C(=O)n2nc(-c3ccco3)nc2SC)cc1OC,8.3%,-23.5%,-15.8%,-4.6,10µM*,-3.0
O=C(CSc1ncnc2c1cnn2-c1cccc(Cl)c1)NCC1CCCO1 (stereo not drawn),-0.8%,5.7%,-8.4%,16.3,-1.1%,-1.2
CCc1ccc(/C=C/C(=O)C2C(=O)c3ccccc3C2=O)cc1,-4.0%,0.1%,-16.3%,54.2,-25.5%,11.7
COc1ncccc1-c1nnn(-c2ccc(Cl)c(Cl)c2)n1,-5.1%,8.4%,-6.2%,-6.4,-6.2%,18.0*
CSc1ccc(-c2nnn(Cc3ccc(Br)cc3)n2)cc1,-0.5%,0.6%,-12.0%,45.2,-4.6%,36.2*
Cc1nc([N+](=O)[O-])c(Br)n1Cc1ccccc1,4.1%,5.2%,-5.7%,-17.9,2.51µM*,-2.5
CN1C(=O)/C(=C\c2ccco2)N=C1c1ccc(Cl)cc1Cl,5.1%,4.3%,0.1%,74.0*,-30.4%,28.0*
COc1ccc(-c2nnc3sc(-c4ccc(Br)o4)nn23)cc1OC,2.1%,0.3%,/,0.9,3.3%,25.0
CCc1ccc(NCc2cc3ccc(OC)cc3n(CC(=O)Nc3ccccc3C)c2=O)cc1,/,/,-2.1%,/,1.8%,/
Cn1ncc(Cl)c1C(=O)NNC(=O)Nc1cccc2ccccc12,-4.5%,/,-5.2%,2.4,-0.8%,16.0
O=C(COC(=O)COc1ccccc1[N+](=O)[O-])Nc1ccc2c(c1)OCO2,/,/,0.3%,/,/,/
SMILES,LmPK inhibitor,Giardia FBPA inh,Tb PYK inh,Shiga inhibitor,Sm TGR inh,Cycloheximide cs
c1ccc(CSc2nnc(-c3ccncc3)o2)cc1,-0.7%,5.1%,-5.6%,84.9*,7.9%,34.9*
CN1CCN(c2ccc(NC(=O)c3ccc(Cl)cc3)cn2)CC1,2.5%,1.7%,1.4%,23.5,8.0%,42.2*
CC(=O)C1(C)OC(N)=C(C#N)C(c2ccccc2)C1(C#N)C#N (stereo not drawn),-0.4%,?,-21.9%,-9.5,11.2µM*,-1.7
O=S(=O)(c1ccccc1)N1CCC2(CCCN(Cc3ccncc3)C2)CC1,/,0.1%,0.0%,/,/,/
CSc1ncccc1C(=O)Nc1nc(C(C)(C)C)cs1,11.1%,-3.7%,-1.2%,17.7*,-0.5%,21.2*
CC1CCC2(CC1)NC(=O)N(CC(=O)Nc1ccc(C(N)=O)cc1)C2=O (stereo not drawn),/,/,-3.3%,/,/,/
COc1cccc(CCNC(=O)c2c(O)nc3cc(C)ccn3c2=O)c1,/,/,-4.3%,/,-8.5%,/
CC(=O)O/N=C(\N)c1ccc(-c2csnn2)cc1,1.1%,1.9%,-1.5%,64.7*,1.2%,33.8*
CCCc1cc(=O)[nH]c(SCC(=O)Nc2ccc(Cl)c(S(=O)(=O)N3CCOCC3)c2)n1,/,/,3.6%,/,-3.8%,/
Cc1ccccc1CNC(=O)Cc1ccccc1[N+](=O)[O-],-5.9%,2.5%,-1.3%,61.9*,-22.2%,58.4*
O=C(Cc1nc2ccccc2[nH]1)c1ccc([N+](=O)[O-])cc1,-2.7%,-0.5%,3.5%,59.9*,-4.0%,29.0*
O=C(Nc1nc2n(n1)C(c1ccccc1)C=C(c1ccccc1)N2)c1ccccc1 (stereo not drawn),/,/,-5.8%,/,6.31µM*,/
O=C(NCC1CCCO1)c1ccc(COCC(F)(F)C(F)F)cc1 (stereo not drawn),-1.1%,-0.1%,3.0%,26.0,7.6%,19.0*
Cc1c(C(=O)OC(C)C)[nH]c2c1C(=O)CC(C)(C)C2,3.9%,-1.7%,-5.5%,-2.1,-0.4%,11.3*
C[C@H](CO)N1C[C@H](C)[C@H](CN(C)C(=O)Nc2ccnc(N3CCOCC3)c2)OCc2cnnn2CCCC1=O,/,/,7.0%,/,/,/
CC(C)ON(CC(=O)NO)S(=O)(=O)c1ccc(-c2ccccc2)cc1,/,19.3%,/,-19.5,/,-4.9
CC(C)CN(C(=O)COC(=O)CCc1nc2ccccc2s1)c1c(N)n(Cc2ccccc2)c(=O)[nH]c1=O,/,/,9.1%,/,-1.7%,/
COc1ccc(CCNC(=O)c2ccc3c(c2)S(=O)(=O)N=C2CCCCCN23)cc1,/,/,-7.4%,/,-0.6%,/
COc1cc(/C=C/c2onc(C)c2[N+](=O)[O-])cc(OC)c1OC,/,/,0.0%,/,/,/
CCOc1ccccc1NC(=O)c1ccc2[nH]c(C)c(C)c2c1,5.1%,-20.0%,6.7%,42.6*,8.0%,41.7*
CCN(CC)c1ccc(NC(=O)c2cc(CN3CCCC3)on2)c(C)c1,/,/,-15.0%,/,4.0%,/
O=C(Cn1cc(SCc2c(F)cccc2Cl)c2ccccc21)N1CCCCC1,/,/,0.1%,/,4.8%,/
Cc1cc(C(=O)Nc2cnn(Cc3ccc(Cl)cc3Cl)c2)no1,0.4%,1.8%,-21.0%,35.5*,-9.0%,14.5*
CC(=O)c1sc(NC(=O)c2ccco2)nc1-c1ccccc1,9.1%,10.6%,0.7%,64.6*,-13.0%,21.4*
O=C(N=C1SCC(=O)N1c1ccccc1Cl)c1ccccc1,2.3%,-4.9%,-5.9%,73.2*,6.7%,35.2*
